Out of some 16,000 compounds screened, about 2,600 (16%) were called active. Another 20% or so got no clear call; they are omitted. The list is a sample of the results. Unmarked numbers belong to inactive results. The call rests on the fitted dose curve; in most records, active means well fitted curve in the direction sought with a large enough effect; inconclusive means small, poorly fitted or top-dose-only effect, or effect the other way; inactive means no such curve, though single readings can be large or run the other way.
On the % scale 0 is the no-effect control and ±100 the full control effect.

The target of this experiment is Cytochrome P450 2D6 (Homo sapiens) (UniProt P10635). Kind of experiment: Cytochrome panel assay with activity outcomes. The following applies: recombinant CYP, pro-luciferin dealkylation, luminescence, p450-cyp2d6; series mostly up to 57.1 µM; activity, negative = inhibition: at the top concentration.
Sequence of Cytochrome P450 2D6 (Homo sapiens) (P10635 whole entry, looked up): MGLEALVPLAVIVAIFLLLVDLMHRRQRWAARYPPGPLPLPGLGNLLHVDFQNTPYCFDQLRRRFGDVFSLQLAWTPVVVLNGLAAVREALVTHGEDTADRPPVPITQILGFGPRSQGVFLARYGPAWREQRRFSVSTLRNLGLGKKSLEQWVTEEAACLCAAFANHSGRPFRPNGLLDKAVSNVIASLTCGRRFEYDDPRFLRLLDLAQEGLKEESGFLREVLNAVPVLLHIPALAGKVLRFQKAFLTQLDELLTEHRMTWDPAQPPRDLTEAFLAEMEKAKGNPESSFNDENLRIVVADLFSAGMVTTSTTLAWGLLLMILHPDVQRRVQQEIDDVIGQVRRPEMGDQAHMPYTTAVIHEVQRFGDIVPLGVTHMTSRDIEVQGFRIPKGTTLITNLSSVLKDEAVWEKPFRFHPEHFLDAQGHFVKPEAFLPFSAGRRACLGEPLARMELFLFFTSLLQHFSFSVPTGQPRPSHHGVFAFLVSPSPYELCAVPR
Consider `O=C(Cn1cnc([N+](=O)[O-])n1)N/N=C/c1ccccc1O`, for which the “activity, negative = inhibition” value is 24.4%. Broadly, the AC50 is the concentration at which the activity in the assay is half-maximal. Take `Cc1ccc(C(=O)N/N=C/c2sc(=O)n(Cc3cccc(C(=O)O)c3)c2Cl)cc1`: the “activity, negative = inhibition” value was 12.6%.

As to `Cc1ccc(CS(=O)(=O)CCC(=O)NCCCN2CCCC2)cc1`, the “activity, negative = inhibition” value was -24.2%. Still for that read-out and setting: then `COc1c(/C=N/Nc2nc(N3CCCCC3)nc(N3CCCCC3)n2)cccc1[N+](=O)[O-]`, with 18.9%. On to `CCC1CCCCN1CCn1c(=S)[nH]c2cc(OC)c(OC)cc2c1=O` (stereo not given), for which the half-maximal activity concentration (AC50) is 0.178 µM (active).

On to `CC(C)C12CN3CC(C(C)C)(CN(C1)C3c1ccco1)C2=O` (stereo not given), for which the “activity, negative = inhibition” value is -6.44%.

On to `CC(C)CN1CCCC2(CCN(C(=O)c3cc(C(F)(F)F)cc(C(F)(F)F)c3)CC2)C1`, for which the half-maximal activity concentration (AC50) was 10 µM (active).

As to `O=C(COC(=O)c1cnccn1)NCc1ccccc1`, the “activity, negative = inhibition” value is -13.3%. Still for that read-out and setting: the same measure for `CN1Cc2c(C(=O)OC(C)(C)C)ncn2-c2ccsc2C1=O`: -3.58%; for `COc1cc(OC)c(C2N(c3cc(C)on3)C(=O)C3CCCN32)cc1OC` (stereo not given): 12.7%. On the same count and under the same terms, then `CCc1ccc(NC(=O)C2CCN(S(=O)(=O)c3c(C)[nH]c(=O)[nH]c3=O)CC2)cc1`, with 0.298%. Take `Cn1c(=O)c2[nH]c(CCCc3ccc([N+](=O)[O-])cc3)nc2n(C)c1=O`: the activity, negative = inhibition is -15.3% [at 11.4 µM]. On the same count and under the same terms, the same measure for `Cc1ccc(/C=N/n2cnnc2)s1`: -11.6%; for `CC(=O)NS(=O)(=O)c1ccc(NC(=O)NC2CCCCC2)cc1`: -8.87%; for `Oc1[nH]c2ccccc2c1N=Nc1ccc(C(F)(F)F)cn1`: -2.34%.

On to `O=C1Nc2ccccc2C1=Nc1cccc2ncccc12`, for which the “activity, negative = inhibition” value is -4.91% [at 11.4 µM]. On the same count and under the same terms, the same measure for `CC1=C(C(N)=O)C(c2cccs2)n2nc(-c3cccc(Cl)c3)nc2N1` (stereo not given): -10.2%; for `C#CCCCO/N=C1/C[C@@H](O)[C@@H](O)[C@@H]2[C@@H]3C(=O)N(Cc4ccccc4)C(=O)[C@H]3CC[C@H]12`: 15.7% [at 11.4 µM]. Regarding `COc1cc(CNCc2cccs2)cc(Br)c1OC`, the concentration at half-maximal activity (AC50) is 0.0562 µM (active).

As for `CC(=O)N1CCC2(CC1)CN(c1ccccn1)C2`, the “activity, negative = inhibition” value is -17.2%. Turning to `CCc1ccc(OCC(=O)OC2CCS(=O)(=O)C2)cc1` (stereo not given), the “activity, negative = inhibition” value was 12.6%. Still for that read-out and setting: the same measure for `C=CCSc1ccsc1C(=O)O`: 4.5%. Same read-out and setting: then `Cc1sc2ncnc(OCC(=O)NC(C)C)c2c1C`, with -7.35%. Still for that read-out and setting: the same measure for `CCCCNC(=O)C1CC(=O)N(CCC(C)C)C1` (stereo not given): 0.785%; for `CC(=O)NC1(c2cccc(F)c2)CCN(CC(=O)NC2CCCCC2)CC1`: -8.39%. For the compound `CN(C)c1nc(-c2ccccc2C(F)(F)F)nc2ccccc12`, the half-maximal activity concentration (AC50) is 10 µM (active). On to `O=C(N/N=C/c1c[nH]c2ccccc12)c1cc(-c2ccc(-c3ccccc3)cc2)n[nH]1`, for which the “activity, negative = inhibition” value was -8.44%. Regarding `CCCCOC(=O)C1=C(C)Nc2ncnn2C1c1cc(OC)ccc1OC` (stereo not given), the “activity, negative = inhibition” value was -4.71%.

For `COC(=O)c1ccc(Oc2cc(C)nc(-n3nc(C)cc3C)n2)cc1`, the “activity, negative = inhibition” value is -10.5%. In the case of `Cc1ccc(NC(=O)c2ccccc2C(=O)O)cc1C`, the “activity, negative = inhibition” value is -8.28% [at 11.4 µM]. Take `C=CCN1CCN(c2nc3ccccc3nc2C#N)CC1`: the concentration at half-maximal activity (AC50) was 1.26 µM (active). Regarding `CCc1ccc(-c2cc(C(=O)NCc3ccco3)c3ccccc3n2)s1`, the “activity, negative = inhibition” value is -21.5%. Still for that read-out and setting: the same measure for `Cn1c(CCNC(=O)c2ccccc2Cl)n[nH]c1=S`: -4.47%; for `Cn1nc(C(F)(F)F)c(/C=N/OCc2c(Cl)cccc2Cl)c1Cl`: -4.38%. Take `C=CCNC(=O)c1ccc(-c2nc(-c3ccc(Cl)c(Cl)c3)cs2)cc1`: the “activity, negative = inhibition” value is 9.43%. Same read-out and setting: then `Cn1c(=O)c2c(nc(N3CCN(c4ccccn4)CC3)n2Cc2ccc(Cl)cc2Cl)n(C)c1=O`, with -15.4%; and `CCn1ncc(C(=O)Nc2cc(C)on2)c1C`, with -2.48%. As for `COc1ccc(CNc2ncncc2-c2ccccc2CN(C)C)c(OC)c1`, the AC50 was 2.51 µM (active).

For `Cc1cccc(C(=O)Nc2nnc(-c3ccc(C(C)(C)C)cc3)s2)c1`, the “activity, negative = inhibition” value was 7.99%. Consider `O=C(CCCNS(=O)(=O)c1cccc2nsnc12)NCCc1ccccc1`, for which the AC50 is 14.1 µM (active). As to `COc1ccc(CCC(C)NC2C3CC4CC(C3)CC2C4)cc1` (stereo not given), the AC50 is 3.55 µM (active). `O=C(Cn1ccc2ccccc2c1=O)N1CCN(c2cccc(Cl)c2)CC1`: the “activity, negative = inhibition” value is 0.16%. Still for that read-out and setting: the same measure for `C/C=C\C[C@@H](C)[C@@H](O)[C@H]1C(=O)N[C@@H](CC)C(=O)N(C)CC(=O)N(C)[C@@H](CC(C)C)C(=O)N[C@@H](C(C)C)C(=O)N(C)[C@@H](CC(C)C)C(=O)N[C@@H](C)C(=O)N[C@H](C)C(=O)N(C)[C@@H](CC(C)C)C(=O)N(C)[C@@H](CC(C)C)C(=O)N(C)[C@@H](C(C)C)C(=O)N1C`: -14.7%. On the same count and under the same terms, then `O=C(CSc1nc2ccccc2o1)Nc1nc2ccccc2s1`, with -22.6%; and `COc1ccc(OC)c(NC(=O)c2c3c(nc4ccccc24)CCC3)c1`, with -23.5%.

For `Cc1cnc(CNc2ccnc(-c3ccc(N(C)C)cc3)n2)cn1`, the “activity, negative = inhibition” value is -5.57%. Consider `O=C(c1cnccn1)N1CCC2(CC1)CCN(c1ccccn1)CC2`, for which the “activity, negative = inhibition” value is -5.17%. In the case of `COCC(=O)N1CCN(c2ccc([N+](=O)[O-])cc2)CC1`, the “activity, negative = inhibition” value was 13.8%.

As to `O=c1cc(N2CCN(c3ccccc3)CC2)[nH]c(=O)n1C1CCCCC1`, the “activity, negative = inhibition” value is 17.9%. The same measure, in the same setting: the same measure for `COc1ccc(C(=O)Nc2ccc(C(=O)OCC(=O)c3ccccc3)cc2)cc1`: -25.3%. For `Cc1cc2ccccc2n1CCNC(=O)C1CCCC1`, the concentration at half-maximal activity (AC50) was 12.6 µM (active). `O=C(COc1ccc(Cl)cc1)N1CCN(Cc2ccc3c(c2)OCO3)CC1`: the AC50 is 0.2 µM (active).

Take `CN1CCN(NC(=O)CN2C(=O)/C(=C/c3c(Cl)cccc3Cl)SC2=S)CC1`: the “activity, negative = inhibition” value was -9.02%.

Take `O=C1Cc2c([nH]c3ccc(Br)cc23)-c2ccccc2N1`: the half-maximal activity concentration (AC50) is 0.398 µM (active). Regarding `O=C(O)CCNc1ncnc2nc[nH]c12`, the activity, negative = inhibition was 9.14% [at 11.4 µM]. Still for that read-out and setting: the same measure for `C/C(CC(=O)Nc1cc(Cl)ccc1Cl)=N\NC(N)=S`: -29.8%. Turning to `FC(F)(F)c1nc2ccccc2nc1N/N=C/c1ccc(Cl)cc1`, the AC50 is 0.631 µM (active). Consider `C/C(N)=C(/C#N)C(=O)COc1ncnc2ccc(Br)cc12`, for which the “activity, negative = inhibition” value is -0.639%. On the same count and under the same terms, the same measure for `O=C(NN1C(=O)c2ccccc2C1=O)C1CCCCC1`: -6.28%; for `OC[C@H]1NC[C@H](O)[C@@H](O)[C@H]1O`: 1.77%. The same measure, in the same setting: the same measure for `COc1ccc(S(N)(=O)=O)cc1C(=O)NCCCN1CCN(c2ccc(C)cc2)CC1`: 5.97%; for `COc1ccc(C(NC(=O)c2ccc(-c3ccccc3)cc2)c2ccccc2)cc1` (stereo not given): 26.6%. On the same count and under the same terms, then `CC1=C(C(=O)N2CCCCCC2)C2(CCC(C)CC2)OC1=O` (stereo not given), with -5%.

For the compound `COc1ccc(/C=N/NC(=O)c2cccc([N+](=O)[O-])c2)cc1OS(=O)(=O)c1ccc(C)cc1`, the “activity, negative = inhibition” value was -3.23%.

`COC(=O)C1=C(NC(=O)c2cccc(OC)c2)CCS1`: the “activity, negative = inhibition” value was -19.5%. Still for that read-out and setting: the same measure for `CNC(=O)[C@H]1O[C@H](n2cnc3c(NCc4cccc(I)c4)ncnc32)[C@@H](O)[C@@H]1O`: -3.89%. For the compound `CC(C)C(NS(=O)(=O)c1cccs1)C(=O)NCCN1CCN(c2ccccc2)CC1` (stereo not given), the AC50 was 14.1 µM (active). Regarding `CCC(C)(C)NC(=O)c1ccc2c(c1)N(CC(=O)OC)C(=O)C(C)(C)O2`, the “activity, negative = inhibition” value is -7.52%. Same read-out and setting: the same measure for `CC(=O)N1CCC2(CC1)CN(Cc1ccccc1)C2`: -16.9%. `CCNC(=S)NNC(=O)c1cc(CC(C)C)nc2ccccc12`: the “activity, negative = inhibition” value was -11.7%. In the case of `c1csc(CNCCCN2CCOCC2)c1`, the “activity, negative = inhibition” value was -19.4%. Take `CC(=O)N[C@H](c1ccccc1)[C@@]1(C)C[C@@H]1[C@@H](C)C(=O)Nc1ccc2ccccc2c1`: the AC50 was 2 µM (active). On the same count and under the same terms, then `CC[C@H](NC(C)C)[C@H](O)c1ccc(O)c(O)c1`, with 10 µM (active). As to `Cc1[nH]nc(-c2ccc(OCc3cnn(-c4ccccc4)c3)cc2O)c1Oc1ccc(F)cc1`, the AC50 is 7.08 µM (active). Consider `CCNc1ncc2nc(CCc3ccccc3)c(=O)n(CCC#N)c2n1`, for which the AC50 was 0.158 µM (active).

Regarding `COCC(=O)N1CCC[C@@]2(CCN(Cc3ccccc3OC)C2)C1`, the half-maximal activity concentration (AC50) is 6.31 µM (active). `COc1ccccc1CN1CCCC2(CCN(C(=O)c3cccn3C)CC2)C1`: the AC50 was 3.16 µM (active). Turning to `O=c1cnc2cnc(N3CCOCC3)nc2n1C1CC1`, the “activity, negative = inhibition” value is 3.75%. Still for that read-out and setting: then `CC1CC(OCC(O)CN2CCN(Cc3ccccc3)CC2)CC(C)(C)C1` (stereo not given), with -25.2%.

As to `Clc1ccccc1-c1cc(NCCN2CCOCC2)ncn1`, the “activity, negative = inhibition” value was -17%. `O=C(Nc1nnc(C2CC2)s1)c1cc(S(=O)(=O)N2CCN(c3ccccc3)CC2)ccc1Cl`: the “activity, negative = inhibition” value was 28%. In the case of `CCCC/C=C/C(NC(=O)c1cccs1)c1ccccc1` (stereo not given), the “activity, negative = inhibition” value is 1.02%. The same measure, in the same setting: the same measure for `CCSC(N)=Nc1ccc(C(F)(F)F)cc1`: -20.9%; for `Cn1c([N+](=O)[O-])cnc1CN1CCN(CCO)CC1`: 10.5% [at 11.4 µM]; for `COCCNC(=O)COc1ccc(Oc2ccccc2)cc1`: -5.65%. `O=C(c1ccco1)N1CCC2(CCN(Cc3ccccc3)CC2)CC1`: the AC50 is 3.98 µM (active). As for `CCCOc1ccc(OCCNC2CCCC2)cc1`, the AC50 was 1.26 µM (active). `CCOc1ccc(OCC)c(-c2c(=O)n(OCc3ccccc3C(=O)OC)c3ccccc3[n+]2[O-])c1`: the “activity, negative = inhibition” value is 15.3%. The same measure, in the same setting: then `COC(=O)c1[nH]c2cccc(OC)c2c1NC(=O)CN(C)CC1OCCO1`, with 4.53%. As for `O=S(=O)(NCc1cc(-c2ccc(Cl)cc2)no1)c1ccc(Cl)cc1`, the AC50 was 0.631 µM (active). Take `Cc1ccc(C(=O)COC(=O)CNC(=O)Cc2ccccc2)cc1[N+](=O)[O-]`: the “activity, negative = inhibition” value was -10.1%. In the case of `Cn1cccc1C(=O)N1CCC2(CCN(Cc3ccccc3)CC2)CC1`, the AC50 is 7.94 µM (active). `Cc1cc(C(=O)CSc2nnc(-c3ccccc3)o2)c(C)n1CC1COc2ccccc2O1` (stereo not given): the “activity, negative = inhibition” value is -27.4%.

For `Cn1c(=O)[nH]c(=O)c2c1nc(CN1CCOCC1)n2CCCO`, the “activity, negative = inhibition” value was 8.01%. Turning to `CNc1ncnc2ccc(-c3cccc(OC)c3)cc12`, the AC50 was 15.8 µM (active).

The values above are taken from PubChem BioAssay AID1851 (National Center for Advancing Translational Sciences (NCATS), 2009).
